# Laboratory results as given in the supplement of paper PMC10732440.
# ± gives the standard deviation of the averaged measurements.
# Test system: Caenorhabditis elegans N2 infected with Nematocida parisii ERTm1
# Assay: progeny production relative to DMSO uninfected control; higher = more progeny despite microsporidia infection (inhibition of infection with low host toxicity)
# Details: infection time 6 days; 40 µM
# Procedure: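 Bleach-synchronised C. elegans N2 L1 larvae (100 per well) were grown in 96-well plates in K-medium with 5x E. coli OP50 and 15,000 N. parisii spores/uL, plus Pandemic Response Box compound at 100 uM or 40 uM (1% DMSO), for 6 days at 21 C with shaking. Worms were stained with Rose Bengal, scanned on a flatbed scanner and counted with WorMachine. Progeny production is given as % of the DMSO uninfected control (triplicate wells), so higher values mean the compound restores progeny despite infection.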
row,SMILES,progeny production
1,CCC(C)(C)c1ccc(CC(C)CN2C[C@@H](C)O[C@@H](C)C2)cc1 (stereo partly specified),4.64 ± 0.33%
2,COc1ccc(NS(=O)(=O)c2ccc(Cl)s2)cn1,4.12 ± 0.52%
3,CCN(CC)CCCC(C)Nc1ccnc2cc(Cl)ccc12 (stereo unspecified),8.75 ± 5.2%
4,Cc1cc(C)n(O)c(=O)c1,1.95 ± 0.44%
5,O=C(c1nc2c(C(F)(F)F)cc(C3CC3)cn2c1Cl)N1CCN([C@H]2CC[C@H](O)CC2)C(=O)C1,3.88 ± 1.4%
6,CCOC(=O)N1CCN(c2ccc(Cl)cc2)CC1,4.15 ± 1.7%
7,Cn1cncc1[C@@](N)(c1ccc(Cl)cc1)c1ccc2c(c1)c(-c1cccc(Cl)c1)cc(=O)n2C,2.71 ± 0.38%
8,COc1ccc(C)cc1NC(=O)c1ccc(S(=O)(=O)N2CCCCC2)cc1,7.49 ± 1.3%
9,NC(=O)[C@@H]1CC[C@@H]2CN1C(=O)N2OS(=O)(=O)O,8.69 ± 1.4%
10,Nc1cc(N)c2nc(-c3ccccc3)c(Nc3ccc(F)cc3)nc2c1,4.57 ± 1.7%
11,CC(C)Oc1ccc(-c2nc(-c3cccc4c3CC[C@@H]4NCCO)no2)cc1C#N,3.24 ± 0.4%
12,O=S(=O)(NCB(O)O)c1ccc(-c2nnn[nH]2)cc1C(F)(F)F,7.63 ± 2.6%
13,CC[C@H]1OC(=O)[C@H](C)[C@@H](O[C@H]2C[C@@](C)(OC)[C@@H](O)[C@H](C)O2)[C@H](C)[C@@H](O[C@@H]2O[C@H](C)C[C@H](N(C)C)[C@H]2O)[C@](C)(O)C[C@@H](C)C(=O)[C@H](C)[C@@H](O)[C@]1(C)O,3.49 ± 0.53%
14,CN(Cc1ccc(C(C)(C)C)cc1)Cc1cccc2ccccc12,5.41 ± 2%
15,Cc1[nH]c2ccccc2c1CC(=O)N[C@@H](Cc1ccccc1)C(=O)N(C)c1ccccc1,4.28 ± 2.4%
16,O=C(Nc1ccc(Cl)c(C(F)(F)F)c1)C(CCCl)C(=O)Nc1ccc(Cl)c(C(F)(F)F)c1,7.13 ± 2.7%
17,CCO/N=C/c1ccc(OCCCCN2CCN(c3ccncc3)C2=O)cc1,5.24 ± 4.2%
18,C[C@H](c1cccc2ccccc12)N(C)Cc1ccccc1,3.94 ± 1.7%
19,CCC(C)NCC(O)Cn1c2ccc(Cl)cc2c2cc(Cl)ccc21 (stereo unspecified),7.33 ± 7%
20,CC(=O)NC[C@H]1CN(c2ccc(N3CCSCC3)c(F)c2)C(=O)O1,6.06 ± 3.1%
21,CNC(=O)C1O[C@@H](n2cnc3c(NCc4cccc(I)c4)nc(Cl)nc32)[C@H](O)[C@@H]1O (stereo partly specified),5.42 ± 1.8%

# Same assay, conditions: infection time 6 days; 100 µM
row,SMILES,progeny production
1,CCC(C)(C)c1ccc(CC(C)CN2C[C@@H](C)O[C@@H](C)C2)cc1 (stereo partly specified),23 ± 23%
2,COc1ccc(NS(=O)(=O)c2ccc(Cl)s2)cn1,15 ± 3%
3,CCN(CC)CCCC(C)Nc1ccnc2cc(Cl)ccc12 (stereo unspecified),5.16 ± 3.5%
4,Cc1cc(C)n(O)c(=O)c1,14.8 ± 8.8%
5,O=C(c1nc2c(C(F)(F)F)cc(C3CC3)cn2c1Cl)N1CCN([C@H]2CC[C@H](O)CC2)C(=O)C1,14.2 ± 1.2%
6,CCOC(=O)N1CCN(c2ccc(Cl)cc2)CC1,12.1 ± 18%
7,Cn1cncc1[C@@](N)(c1ccc(Cl)cc1)c1ccc2c(c1)c(-c1cccc(Cl)c1)cc(=O)n2C,8.73 ± 2.4%
8,COc1ccc(C)cc1NC(=O)c1ccc(S(=O)(=O)N2CCCCC2)cc1,19.4 ± 16%
9,NC(=O)[C@@H]1CC[C@@H]2CN1C(=O)N2OS(=O)(=O)O,22.2 ± 16%
10,Nc1cc(N)c2nc(-c3ccccc3)c(Nc3ccc(F)cc3)nc2c1,23.5 ± 17%
11,CC(C)Oc1ccc(-c2nc(-c3cccc4c3CC[C@@H]4NCCO)no2)cc1C#N,4.7 ± 2.8%
12,O=S(=O)(NCB(O)O)c1ccc(-c2nnn[nH]2)cc1C(F)(F)F,22.1 ± 6.9%
13,CN(Cc1ccc(C(C)(C)C)cc1)Cc1cccc2ccccc12,17 ± 17%
14,Cc1[nH]c2ccccc2c1CC(=O)N[C@@H](Cc1ccccc1)C(=O)N(C)c1ccccc1,17.6 ± 9.7%
15,O=C(Nc1ccc(Cl)c(C(F)(F)F)c1)C(CCCl)C(=O)Nc1ccc(Cl)c(C(F)(F)F)c1,8.04 ± 5.6%
16,CCO/N=C/c1ccc(OCCCCN2CCN(c3ccncc3)C2=O)cc1,9.79 ± 7.8%
17,C[C@H](c1cccc2ccccc12)N(C)Cc1ccccc1,12.4 ± 7.8%
18,CCC(C)NCC(O)Cn1c2ccc(Cl)cc2c2cc(Cl)ccc21 (stereo unspecified),6.85 ± 6.4%
19,CC(=O)NC[C@H]1CN(c2ccc(N3CCSCC3)c(F)c2)C(=O)O1,10.4 ± 6.2%
20,CNC(=O)C1O[C@@H](n2cnc3c(NCc4cccc(I)c4)nc(Cl)nc32)[C@H](O)[C@@H]1O (stereo partly specified),12.6 ± 3.5%
